For 34 compounds, growth results are on record in PubChem BioAssay (NCI).

Values joined by “and” are separate entries in the source; they are usually repeats but may differ in a detail not shown here. Identical values can stand only once. Compounds without any hit were thinned out: in the full panel of roughly 83,000, 20% have a hit.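 The endpoint reported here, percent growth, reads 100 for growth as untreated, 0 for no net growth and -100 for all cells dead.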 Unmarked numbers belong to inactive results. Active and inactive are the calls of the source. Rule for the calls: active = growth percent below 10; inactive = the rest.

The assay deals with HL-60(TB) leukemia. As to the kind of experiment: NCI-60 one-dose screen, 48 h (100 = growth as untreated, 0 = no growth, -100 = all killed). The settings on record: 10 µM unless noted.
For `O=C(c1ccc([N+](=O)[O-])c([N+](=O)[O-])c1O)n1[nH]c(=O)c2ccccc2c1=O`, the growth was 44.6%.
The figure for `Cc1ccc(NC(=O)[C@]23CCC(C)(C)CC2C2=CCC4[C@@]5(C)C[C@@H](O)[C@H](O)[C@@](C)(CO)C5CC[C@@]4(C)[C@]2(C)CC3)cc1` (some centres undefined) is -15.4% (active); for `O=C(Nc1ccc(-c2ccc3c(c2)NC(=O)/C3=C\c2ccc[nH]2)cc1)Nc1ccc(Cl)c(C(F)(F)F)c1` it is 4.76% (active).
In the case of `N#Cc1c(NC(=O)c2ccc(C(F)(F)F)c(Cl)c2)sc2c1CCC(=O)C2` it was -14.4% (active).
The figure for `CCOC(=O)C1=C(N)N(c2ccccc2)C2=C(C(=O)CC(C)(C)C2)C1c1ccc(Cl)cc1Cl` (centres undefined) is 1.24% (active).
Turning to `Cc1ccc(Cl)cc1NC(=O)Nc1nc2ccc([N+](=O)[O-])cc2s1`, the growth is 1.69% (active).
As for `O=C1/C(=C/c2cccc3c2OCO3)Cc2c(F)cc(Br)cc21`, the growth is 97.8%.
In the case of `O=C1N/C(=N\c2nccs2)S/C1=C\c1ccc([N+](=O)[O-])cc1` it was 5.47% (active); in that of `O=CNc1cccc(-n2cnc3cc(-c4ccc(O)cc4)ccc32)c1`, 8.14% (active).
On to `COc1ccc2c(c1)N=C(C(=O)O)/C2=C/c1sc(Nc2ccc(O)cc2)nc1O`, for which the growth was 85.8%.
The figure for `COc1ccc(CCN2C(=O)/C(=C/c3csc(C#N)n3)SC2=S)cc1` is -23.8% (active); for `Cc1nn(-c2ccccc2)c2nc(C)n(C(=O)N/N=C/c3cccc([N+](=O)[O-])c3)c(=O)c12` it is 74%; for `CN(C)c1ccc(/C=C/c2nc3ccccc3c(=O)n2CC(=O)Nc2ccc(Cl)cc2)cc1` it is 95%.
In the case of `CS(=O)(=O)Nc1cc(-c2ccc3ncnc(Nc4ccc(OCc5cccnc5)c(Cl)c4)c3c2)cnc1Cl` it was -59.5% (active).
With `Cn1cc(-c2cc3nc(-c4cn(C)c5ncc(Br)cc45)cc(N)n3n2)c2cc(Cl)ccc21`, the growth was -62.4% (active).
Consider `NC1(c2ccc(-c3ccc4ncnc(NCc5ccccc5)c4c3)cn2)COC1`, for which the growth is 113% and 106%.
In the case of `O=C(NN1C(=O)/C(=C/C=C/c2ccc([N+](=O)[O-])o2)SC1=S)c1cccc(O)c1` it was -2.32% (active); in that of `O=C(COc1ccc2c(c1)CCCC(=O)N2)NCc1ccccc1`, 70.4%.
The figure for `N#Cc1c(NC(=O)c2ccc(C(O)(C(F)(F)F)C(F)(F)F)cc2)sc2c1CCC(=O)C2` is -23.4% (active).
In the case of `CCOC(=O)c1c(CSc2ccccc2)n(C)c2cc(CN(C)C)c(O)c(CN(C)C)c12` it was 52.2%.
As to `NS(=O)(=O)c1ccc(N=Nc2c(O)n(CC(=O)Nc3ccccc3)c3ccccc23)cc1`, the growth was 48.7%.
The figure for `COc1cccc(COc2ccc(/C=C3\Oc4cc(O)ccc4C3=O)cc2)c1` is 79.5%.
As to `CCS(=O)(=O)N1CCCC(C(=O)Nc2nc3ccc(NC(=O)c4ccc(F)c(OC)c4F)cc3s2)C1` (centres undefined), the growth was 53.9%.
In the case of `C=C1CCC2C3(C)COC(c4cccc(F)c4)OC3CCC2(C)C1C/C=C1/C(=O)OCC1O` (centres undefined) it was 4.43% (active); in that of `COc1ccc2[nH]c(O)c(N=Nc3nc(-c4ccc(Br)cc4)cs3)c2c1`, 73.5%; in that of `N#Cc1c(-c2ccc(Br)cc2)nc2n[nH]c(-c3ccc(Br)cc3)c2c1-c1ccc(F)cc1`, 80.4%.
With `O=C(c1ccc(Cl)cc1)C1[C@H](c2ccc(Br)cc2)[C@@H](c2ccccc2)NC12C(=O)Nc1ccccc12` (some centres undefined), the growth is -32% (active).
The figure for `O=C(Nc1ccc(F)cc1)Nc1nc2ccc([N+](=O)[O-])cc2s1` is -11.5% (active); for `C/C(=N\N=C\c1ccc(Cl)c([N+](=O)[O-])c1)c1ccc2c(c1)Nc1ccccc1S2` it is 51%; for `C=C1CC[C@@H]2[C@]3(C)COC(c4cn[nH]c4-c4ccc(OC)cc4)O[C@@H]3CC[C@@]2(C)[C@@H]1C/C=C1/C(=O)OCC1O` (some centres undefined) it is 1.59% (active).
The figure for `CC(=O)Nc1cccc(Nc2nc(NCc3ccccc3)c3ccccc3n2)c1` is -64% (active).
In the case of `O=C1C=CC(=CC=C2N(Cc3ccc4ccccc4c3)c3ccccc3N2Cc2ccc3ccccc3c2)C=C1` it was -26.5% (active) and -21.5% (active); in that of `C/C(=N\Nc1ccc(C(=O)O)cc1)c1cnn(-c2cc(=O)[nH]c3ccc(C)cc23)c1C`, 101%; in that of `CC1(C)CC[C@]2(C(=O)O)CC[C@]3(C)C(=CCC4[C@@]5(C)C[C@@H](O)[C@@H]6OC(c7ccccc7F)OC[C@@]6(C)C5CC[C@]43C)C2C1` (some centres undefined), 2.91% (active).
